Assay outcomes deposited in PubChem by Broad Institute.
This is a sample that favours compounds with a hit; in the whole collection about 2.2% have one here.
LMP1 NFkB inh = reduces LMP1-driven NF-kappaB luciferase signal. LMP1-induced NF-kappaB luciferase reporter cells, luminescence. inhibition, % at 12.5 µM. 0.69% of 350,000 active. AID 504558; in the data active = inhibition above about 41%;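 also: 0% = neutral control wells and 100% = reference inhibitor control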
LGR2 antag = Drosophila LGR2 receptor signaling inhibition | HEK293 LGR2, CRE-luciferase, bursicon-stimulated, 4 h | inhibition, % at 9.99 µM | 0.35% of 380,000 active | AID 720647;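 active = drop in luminescence signal, shown as inhibition above about 50% in the replicate tests, limit read from the data, passing the limit was not always enough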;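 also: agonist challenge used bursicon conditioned medium at about half maximal strength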
Shn3 3UTR inh = Schnurri-3 reporter inhibition in Clone20 osteoblasts. Clone20 osteoblast Shn3 3'UTR firefly luciferase, 24 h. inhibition, % at 12.5 µM. 0.52% of 360,000 active. AID 588674;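 active = mean inhibition of at least 75% with every replicate also reaching 75%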;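 also: 0% = median of neutral control wells and 100% = pilot-screen positive control compound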
MITF TRPM1 inh = MITF TRPM1 promoter inhibition in SK-MEL-5 cells; SK-MEL-5 TRPM1 promoter luciferase, 24 h; inhibition, % at 12.5 µM; AID 488899; 0.83% of 330,000 active;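 active = mean inhibition across replicates of 60% or more, whatever share of single replicates reaches that level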
EWS-Fli inh = EWS/Fli transcriptional activity inhibition; 0.67% of 350,000 active; A673 NR0B1-luciferase reporter, viability-normalised; inhibition, % at 12.6 µM;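 active = mean inhibition of at least 50% after viability correction, with every replicate also passing that limit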;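 also: firefly luciferase signal divided by Alamar Blue viability fluorescence both relative to DMSO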
PAX8 inh HTS = lowers PAX8-driven luciferase in RMG-I cells; RMG-I TPO-luciferase reporter, SteadyGlo, 24 h; inhibition, % at 12.6 µM; 1.2% of 360,000 active; AID 652154;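 active = mean replicate inhibition at least 60% with every replicate also reaching 60%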;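 also: luciferase light reporting Pax8 driven TPO promoter activity; plate controls were median of neutral control wells for no effect and mitoxantrone controls for full effect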
* marks the source's active call; other numbers are inactive results; ? = inconclusive; / = no result given; ! = repeats disagree.

SMILES	LMP1 NFkB inh	LGR2 antag	Shn3 3UTR inh	MITF TRPM1 inh	EWS-Fli inh	PAX8 inh HTS
CCCCCCCCCCOC(=O)Cn1c(COc2cccc(C)c2)[n+](C)c2ccccc21	-4	9	59	47	15	36
COc1cc(C(=O)c2cc3c(cc2C)OCO3)cc(OC)c1OC	/	-15	20	/	58*	84*
Cc1ccc(NS(=O)(=O)c2ccc(-c3cnc(C4CC4)o3)cc2)c(C)c1	15	-17	10	8	52*	40
CCC(=O)N1CC[C@@H]2[C@H](CO)Nc3ccc(-c4cccc(C#N)c4)cc3[C@@H]21	/	-22	/	/	-4	7
COc1ccc(NC(=O)Nc2ccc3c(c2)C(=O)N([C@@H](C)CO)C[C@@H](C)[C@@H](CN(C)CC2CCCCC2)OCCCC[C@@H](C)O3)cc1	/	0	/	/	24	77*
O=C(C[C@@H]1CC[C@H]2[C@@H](COC[C@H](O)CN2C(=O)Nc2ccc(Cl)c(Cl)c2)O1)NCc1ccc(Cl)c(Cl)c1	/	-1	/	/	11	4
O=C(N/N=C/c1cc([N+](=O)[O-])ccc1O)c1ccc(COc2ccc3c(c2)CCC3)o1	-48	-7	88*	47	-4	/
Cc1ccc(S(=O)(=O)N(C)C[C@H]2Oc3ccc(NC(=O)Nc4ccc(C(F)(F)F)cc4)cc3CC(=O)N([C@H](C)CO)C[C@H]2C)cc1	/	1	/	/	6	63*
CCN(CC)c1nc(Oc2ccc(C(=O)OC)cc2)nc(N2CCOCC2)n1	52*	1	50	9	5	-11
CC1(C)CC(=O)C=C(NC2=CC3OC(c4ccccc4)OCC3OC2=O)C1 (configuration not stated)	-24	86*	7	71*	0	?
O=C(C[C@H]1C=C[C@@H](NC(=O)Nc2cc(F)ccc2F)[C@H](CO)O1)Nc1ccc(-c2ccccc2)cc1	/	-20	/	/	-36	/
C[C@H](CO)N1C[C@H](C)[C@H](CN(C)Cc2ccc(C(F)(F)F)cc2)Oc2c(NS(=O)(=O)c3ccccc3)cccc2C1=O	/	-7	/	/	3	-2
CC1=C(C)/C(=N\OS(=O)(=O)c2ccc(C)cc2)C=CC1=O	-6	-32	95*	48	/	63*
O=C(NNC(=O)c1ccccc1-c1ccccc1C(=O)O)c1ccccc1	-4	-29	1	2	3	8
C[C@H](CO)N1C[C@H](C)[C@H](CN(C)CC2CC2)Oc2ncc(-c3ccc(C#N)cc3)cc2C1=O	/	14	/	/	-9	/
O=C(NNc1ccccn1)C(c1ccccc1)c1ccccc1	-3	2	-5	3	7	23
CC(=O)Nc1cccc(C(=O)/C=C/c2ccc(/C=C/C(=O)c3cccc(NC(C)=O)c3)cc2)c1	/	-4	/	/	55*	32
O=c1cc2oc3cc(O)c(O)cc3c(-c3ccccc3[N+](=O)[O-])c-2cc1O	23	19	25	45	-55	102*
C[C@@H]1CN([C@H](C)CO)C(=O)Cc2cc(NC(=O)Cc3cn(C)c4ccccc34)ccc2O[C@@H]1CN(C)Cc1ccc(Oc2ccccc2)cc1	/	-3	/	/	22	44
CN(C)c1nc(C=C(C#N)C#N)c(Cl)n1-c1ccc(F)cc1	-47	16	97*	101*	38	68*
O=C(NCC[C@H]1CC[C@H](NS(=O)(=O)Cc2ccccc2)[C@H](CO)O1)C1CC1	/	-7	/	/	1	2
C=CCn1c(C)cc(C(=O)COc2ccc(C)nc2[N+](=O)[O-])c1C	24	7	50	27	/	-33
Cc1cc2c(cc1C)N(C(=O)CCl)CC(=O)N2	-18	/	-9	/	/	/
O=C(N/N=C(\c1ccccc1)c1cccnc1)c1cccc(F)c1	46*	25	95*	90*	/	73*
N/C(=N\OC(=O)c1cccc([N+](=O)[O-])c1)c1ccccn1	12	13	-22	-8	-63	-101
SMILES	LMP1 NFkB inh	LGR2 antag	Shn3 3UTR inh	MITF TRPM1 inh	EWS-Fli inh	PAX8 inh HTS
NC(=S)N=Nc1c(O)[nH]c2ccccc12	-2	-15	-4	-1	/	8
Cc1cccc(C)c1NC(=O)CN1CCN(C(=O)CNC(=O)c2ccc(-c3ccccc3)cc2)CC1	11	7	18	/	-9	-95
CCOC(=O)C(C(=O)OCC)C(C(=O)OCC)N1CCOCC1 (configuration not stated)	34	/	41	96*	/	/
O=C(N/N=C/c1ccc2ncccc2c1)c1ccco1	48*	55*	-1	-3	18	13
COc1ccc(CC(=O)OCC(=O)N2CCN(S(=O)(=O)c3ccc(C)cc3C)CC2)cc1	69*	-10	-16	-1	-1	-10
C[C@@H]1CCCCO[C@@H](CN(C)S(=O)(=O)c2ccccc2)[C@H](C)CN([C@@H](C)CO)C(=O)c2cc(NC(=O)C3CCCCC3)ccc2O1	/	16	/	/	0	-46
CCOc1cc(CNCCc2ccc(S(N)(=O)=O)cc2)ccc1OCc1ccc(Cl)cc1	-65	/	91*	92*	/	/
COc1cc(C(=O)NC(=S)N(C)Cc2ccccc2)cc(OC)c1OC	2	5	14	11	13	-3
COc1ccccc1NS(=O)(=O)c1cccc(C(=O)NC2CCN(Cc3ccccc3)CC2)c1	32	/	87*	24	/	/
CC(NC(=O)CCOc1ccccc1)c1ccccc1 (configuration not stated)	74*	/	2	-4	/	/
CC(=O)Nc1ccc2c(c1)Cc1c-2cc(Cl)c(NC(C)=O)c1Cl	3	-25	-11	-19	5	-25
CCNC(=O)CC1C(=O)N(CC)C(=S)N1NC(=O)c1cccnc1 (configuration not stated)	74*	11	3	-6	5	-11
CC(=O)n1cc(C(C[N+](=O)[O-])SCCN)c2ccccc21 (configuration not stated)	22	/	43	86*	/	/
CN(C)C(=O)c1cccc(-c2ccc([C@@H]3[C@@H](C#N)N(C(=O)C4CC4)[C@@H]3CO)cc2)c1	/	-1	/	/	-1	-12
CC1(C)CC(=O)C2=C(C1)OC(c1ccc(O)cc1)C(C#N)=C2N (configuration not stated)	-2	-6	0	-2	10	81*
Cc1cccc(S(=O)(=O)N2CC[C@@H]3[C@H](CO)Nc4ccc(C5=CCCCC5)cc4[C@@H]32)c1	/	7	/	/	5	83*
CCOC(=O)c1c(CSc2ccc(CC)cc2)oc2ccc(O)c(CN(C)C)c12	-15	21	90*	45	30	29
Cc1c(NC(=O)C(C)OC(=O)c2c3c(nc4ccccc24)CCC3)c(=O)n(-c2ccccc2)n1C (configuration not stated)	3	-13	8	-5	8	73*
